# Measured values reported in PubChem BioAssay (NCI).
# Compounds without any hit were thinned out: in the full panel of roughly 79,000, 15% have a hit. Values without a mark were called inactive. The source made the active and inactive calls. No stated cut-off is given here; in the data, active means growth inhibition above about 70%; inactive means the rest.
# Legend:
# [1] = NCI Yeast Anticancer Drug Screen. Data for the rad50 strain (AID 155);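 further: 0% = growth of vehicle-only cultures of the same strain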; details: S. cerevisiae rad50 strain growth inhibition; at 50.0 µM; stronger effect = higher value
# Procedure, shortened: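 Compounds were tested on a yeast strain with an engineered DNA damage repair alteration; the reported value is growth inhibition normalised to vehicle treatment.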
# [2] = NCI Yeast Anticancer Drug Screen. Data for the mec2-1 strain (AID 157); details: S. cerevisiae mec2-1 strain, at 50.0 µM, stronger effect = higher value
# Procedure, shortened: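 Vehicle-treated cultures served as reference for growth inhibition of compound-exposed mec2-1 yeast.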
# [3] = NCI Yeast Anticancer Drug Screen. Data for the sgs1 mgt1 strain (AID 161);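 further: 0% = growth of cultures given vehicle only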; details: S. cerevisiae sgs1 mgt1 strain, at 50.0 µM, stronger effect = higher value
# Procedure, shortened: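 Inhibition of yeast growth, normalised to vehicle-treated controls, is reported for a strain bearing genetic alterations in DNA damage repair.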
# [4] = NCI Yeast Anticancer Drug Screen. Data for the cln2 rad14 strain (AID 165);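 further: 0% = growth equal to vehicle treated cultures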; details: S. cerevisiae cln2 rad14 strain, at 50.0 µM, stronger effect = higher value
# Procedure, shortened: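 Each compound was tested on cln2 rad14 yeast. Inhibition of growth was calculated against vehicle-exposed controls.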
# [5] = NCI Yeast Anticancer Drug Screen. Data for the bub3 strain (AID 167); details: S. cerevisiae bub3 mutant strain, at 50.0 µM, stronger effect = higher value
# Procedure, shortened: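 Growth of a checkpoint-deficient yeast mutant is measured after compound exposure. Values represent inhibition relative to vehicle.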
# [6] = NCI Yeast Anticancer Drug Screen. Data for the mlh1 rad18 strain (AID 175); details: S. cerevisiae mlh1 rad18 strain growth inhibition; at 50.0 µM; stronger effect = higher value
# Procedure, shortened: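 Vehicle-treated cultures served as the reference for growth inhibition in a yeast strain carrying DNA damage repair alterations exposed to each compound.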
SMILES,growth inhibition [1] [%],growth inhibition [2] [%],growth inhibition [3] [%],growth inhibition [4] [%],growth inhibition [5] [%],growth inhibition [6]
CCCCSc1nc2ccccc2c(=O)[nH]1,-10.7,-13,-4.6,13.3,9.3,3.1%
CCOC(=O)NN(C(=O)OCC)C(C(=O)C1CCCCC1)N(NC(=O)OCC)C(=O)OCC,21.4,-21.6,18.9,11.2,-3.55,-8.4%
Cc1ccc2ccccc2c1C(=O)c1ccccc1Cc1cccc2ccccc12,17.6,2.65,10.6,2.2,4.55,-1.05%
Clc1cccc(C2N3CCCCC3[C@@H]3c4[nH]c5ccccc5c4CCN23)c1 (stereo not given in full),-0.75,-1.85,-1.95,3.1,10.9,1.7%
CN(C)CCCNc1ccc2nnn3c4ccc([N+](=O)[O-])cc4c(=O)c1c23,68.8,35,45.8,55.1,65.7,80% (active)
O=C(CC1=NC2NN(c3ccccc3)C(=O)C2=C1CC(=O)c1ccc([N+](=O)[O-])cc1)c1ccc([N+](=O)[O-])cc1 (stereo not given),42.1,-11.4,3.4,2.7,19.9,32%
CCC(C)c1cc(C(C)(C)C)cc(-n2nc3ccccc3n2)c1OS(=O)(=O)c1cccc(N)c1 (stereo not given),-4.4,-27.1,-12.8,2.7,-16.9,-22%
COc1cc(C=C(C#N)C#N)ccc1OC(=O)c1cc(OC)c(OC)c(OC)c1,-1.5,-5.6,15.8,2.2,4.45,-6.25%
O=C(/C=C/c1ccccc1)CC(=O)c1ccccc1.O=C(/C=C/c1ccccc1)CC(=O)c1ccccc1.[Cu],-17.1,-10.7,-15.7,-35.8,-2.45,-15.9%
CCCCCCCCCCCCCC(=O)CCCC,-9.7,-8.4,2.2,-22.5,-2.45,-18%
C[N+]1(C)C2Cc3ccccc3C1Cc1ccccc12,-1.7,-11.6,11.4,10.4,3.75,-57%
Cc1cccc(NC(=O)C(Cl)Cl)n1,-2.3,-20.8,-24.4,-43.8,-1.95,-18.1%
COc1ccc(C(=O)NNC(=O)c2ccc3ccccc3c2)cc1,10.8,1.25,9.8,9.95,5.5,-7.3%
COc1cc(C)nc2ccc(C(=O)c3ccccc3)cc12,31,6.1,31.6,17.5,10.4,48%
CCCC/C(C)=N/NC(N)=S,2.3,-4.3,-4.3,-2.65,-15.9,1.9%
CC(=O)Nc1ccc(S(=O)(=O)N/N=c2/sc3ccccc3n2C)cc1N,-4.6,-2.7,-3.8,15.2,-8.75,3.2%
Cc1ccccc1C(=O)OC1CCCC1,13.1,-1.45,2.95,-19.4,8.1,0.5%
O=C1N(CCN2CCC3(CC2)OCCO3)CCN1c1cc(Cl)cc(Cl)c1,56.9,25.4,51,34.3,24.6,37.8%
Nc1cc(C(=O)O)c2ccccc2c1,4.5,-6.95,-5.7,-16.8,3.45,5.15%
CCCCCC(O)c1ccc2c(c1)OCO2 (stereo not given),13.8,12.9,10.4,2.2,-8.85,0%

SMILES,growth inhibition [1] [%],growth inhibition [2] [%],growth inhibition [3] [%],growth inhibition [4] [%],growth inhibition [5] [%],growth inhibition [6]
CCc1cccc(CC)c1N=Cc1ccccc1O,32.8,11,21.6,16.1,10.8,19%
CC(C)=C1C2CCC1[C@H](COS(C)(=O)=O)[C@@H]2COS(C)(=O)=O,-6.7,6.5,4.45,16.9,11.1,-11.2%
N#CC1C2C1C1C=CC2n2c(=O)n(-c3ccccc3)c(=O)n21 (stereo not given),3,2.5,3.25,27.4,7.15,4.95%
O=C(NCC(CC(NC(=O)c1ccccc1)C(=O)O)NC(=O)c1ccccc1)c1ccccc1 (stereo not given),-20.5,-4.85,-11.4,16,-5.9,0.9%
NC(=O)c1nnsc1N/N=C/c1ccc([N+](=O)[O-])cc1,8.85,25.9,-25.1,-2.05,-20.1,-5.1%
O=C(CCCl)Nc1c(Cl)cccc1Cl,10.2,11.7,8.9,18.6,21.1,-3.65%
CC(=O)NC(C)c1ccc(N=NN2CCCC2)cc1 (stereo not given),19.6,-6,20,19.9,25.3,-30.5%
CC(C)(O)c1cc(F)ccc1N,-0.75,11.3,-1.3,15.3,29.6,8.3%
CCOC(=O)Cc1nc2ccccc2[nH]c1=O,25,-11.7,1.25,0.35,-6.35,-17.2%
O=C(/C=C/c1ccc(Cl)cc1)c1ccc(Cl)s1,-52,-48.8,-23.1,-16.2,-16.1,-24.9%
O=C(O)/C=C/C(=O)Nc1ccccc1Cl,10.4,29.6,48.9,0,42.2,21%
Cc1ccc(S(=O)(=O)Nc2ccc(C(=O)NC(CCC(=O)O)C(=O)O)cc2)cc1 (stereo not given),3.3,2.95,-8.05,-2.45,-1.5,13.7%
CC(C)(C)CNC(=S)Nc1ccccc1,3.45,2.6,3.4,3.55,-2.05,10%
CCCCCCCC(=O)OC(CC)CCCC (stereo not given),5.25,-9.9,1.5,8.35,3.6,-1.2%
O=C(CSc1nnc(-c2ccccc2NC(=O)C(F)(F)F)c(=O)[nH]1)NC(=O)Nc1ccccc1,31.7,-28.8,11.7,16.3,-8.35,23.9%
NC(N)=NS(=O)(=O)c1ccc(N2C(=O)CC3(CCCC3)C2=O)cc1,10.8,-2.25,-16.8,17.6,13.4,6.75%
Nc1ccc(S(=O)(=O)Nc2ccc([N+](=O)[O-])cn2)cc1,-28.4,-43,17.2,17,-20.4,-15.6%
O=S(Cc1ccccc1)CC(O)CO (stereo not given),-24.9,5.95,2.7,-41.2,10.3,-0.85%
Cc1cccc(-c2nnc3s/c(=C\c4ccc(N(C)C)cc4)c(=O)n23)c1,-3.05,8.15,13.4,13.8,13.5,16.4%
O=C(Nc1cccc(Cl)c1)Oc1cccnc1,-5.1,-29.9,7.7,-4.55,-2.85,-12.6%
